Assay [1] is described as follows: qHTS for Inhibitors of the Aldehyde Dehydrogenase Family (ALDH1A2, ALDH1A3, ALDH2, ALDH3A1) (AID 2061307). Also: nearly all actives have a fitted effect of over 50% in size. As to Potency: test system not described further here; potency is read from the fitted curve at half-maximal effect. In general terms: In qHTS, concentration-response curves come from the screen itself.
Assay [2] has as its target Retinaldehyde dehydrogenase 3 (Homo sapiens) (UniProt P47895). As to the kind of experiment: qHTS for Inhibitors of the Aldehyde Dehydrogenase Family (ALDH1A3) Primary screen (AID 2061315).
For assay [3], the target named is Retinal dehydrogenase 2 (Homo sapiens) (UniProt O94788). The assay is described as follows: qHTS for Inhibitors of the Aldehyde Dehydrogenase Family (ALDH1A2) Confirmation screens (AID 2061314). Also: nearly all actives have a fitted effect of over 65% in size. Also: potency is read from the fitted curve at half-maximal effect.
Assay [4] has as its target Aldehyde dehydrogenase 1A1 (Homo sapiens) (UniProt P00352). The assay is described as follows: qHTS for Inhibitors of the Aldehyde Dehydrogenase Family (ALDH1A1) Confirmatory screens (AID 2061316). Also: nearly all actives have a fitted effect of over 65% in size. Also: potency is read from the fitted curve at half-maximal effect.
Assay [5] concerns the target Retinaldehyde dehydrogenase 3 (Homo sapiens) (UniProt P47895). As to the kind of experiment: qHTS for Inhibitors of the Aldehyde Dehydrogenase Family (ALDH1A3) Confirmatory screens (AID 2061311). Also: nearly all actives have a fitted effect of over 60% in size. Also: potency is read from the fitted curve at half-maximal effect.
The target in assay [6] is Aldehyde dehydrogenase, mitochondrial (Homo sapiens) (UniProt P05091). As to the kind of experiment: qHTS for Inhibitors of the Aldehyde Dehydrogenase Family (ALDH2) Primary screen (AID 2061308). Also: nearly all actives have a fitted effect of over 55% in size.

Records with an inconclusive call do not appear. The source made the active and inactive calls. Calls follow the shape of the dose curve; as a rule, active = well fitted curve in the direction sought with a large enough effect; inconclusive = small, poorly fitted or top-dose-only effect, or another doubt; inactive = no such curve, though single readings can be large; an effect the other way counts as inactive or inconclusive.

For `COc1ccc(NC(=O)c2cccnc2)cc1S(=O)(=O)Nc1ccc(Br)cc1`, the Potency result in assay [1] and in assay [2] was “inactive” throughout.

Regarding `Cc1cc(N(C)S(=O)(=O)c2ccc(NC(=O)Cc3ccc(Cl)c(Cl)c3)cc2)no1`, the Potency was 25.2 µM (active) in assay [1] and 12.7 µM (active) in assay [4]. Also, the Potency entry in assay [3] is “inactive”.

Turning to `Cc1cc(NC(=O)Nc2nnc(-c3ccncc3)s2)ccc1Br`, the Potency was 11.3 µM (active) in assay [1] and 12.7 µM (active) in assay [4]. Besides, the Potency result in assay [5] and in assay [2] was “inactive” throughout.

As to `O=C(CSc1nc2ncccc2o1)Nc1ccc(Cl)cc1F`, the Potency result in assay [1] and in assay [4] was “inactive” in each case. In assay [5], the Potency is 10 µM (active).

With `O=C(N/N=C/c1ccc(Sc2ccccn2)o1)c1ccccc1`, the Potency in assay [1] is 5.65 µM (active). Besides, the Potency result in assay [3] was “inactive”.

In the case of `O=C(NCc1ccccc1)c1csc(N2CCN(c3ccc(Cl)cc3)CC2)n1`, the Potency in assay [1] was 2.82 µM (active). Besides, in assay [3], the Potency entry was “inactive”.

As for `CN(C)CCCNc1cc(O)c2ncccc2c1`, the Potency result in assay [1] is “inactive”. The Potency is 1.42 µM (active) in assay [5] and 4 µM (active) in assay [4].

As to `Cc1ccc(NS(=O)(=O)c2cc3c(cc2-c2ccco2)NC(=O)CO3)cc1C`, the Potency result in assay [1], in assay [3] and in assay [2] was “inactive” throughout. Besides, the Potency in assay [4] was 11.3 µM (active).

Turning to `Cc1ccc(C)n1-c1cccc(C(=O)O)c1`, the Potency in assay [1] is 5.65 µM (active). The Potency result in assay [2] is “inactive”.

Regarding `Cc1ccc(OCCn2c(CCNC(=O)c3ccccc3N)nc3ccccc32)cc1`, the Potency in assay [1] is 1.13 µM (active); in assay [3], 12.7 µM (active); in assay [4], 7.12 µM (active). Moreover, the Potency entry in assay [2] is “inactive”.

On to `COc1ccc(C2=NS(=O)(=O)N(C)C(C(=O)Nc3ccc(OC(F)(F)F)cc3)=C2)cc1`, for which the Potency in assay [1] was 7.94 µM (active). Also, the Potency entry in assay [3] was “inactive”.

Take `CC(=O)Nc1cccc(OCc2cccc(C3Nc4ccccc4C(=O)N3Cc3ccco3)c2)c1` (stereo not given): the Potency in assay [1] is 7.94 µM (active); in assay [5], 10 µM (active); in assay [4], 7.12 µM (active). The Potency entry in assay [2] was “inactive”.

Turning to `CC(C)(O)c1ccccc1CC[C@H](SCC1(CC(=O)O)CC1)c1cccc(/C=C/c2ccc3ccc(Cl)cc3n2)c1`, the Potency is 10.1 µM (active) in assay [1] and 22.5 µM (active) in assay [4]. The Potency entry in assay [3] and in assay [2] was “inactive” in each case.

As for `C[C@@H](O)c1ccc(-c2ccc3ncnc(NCc4cccs4)c3c2)o1`, the Potency result in assay [1] and in assay [2] was “inactive” each time.

Turning to `CC(=O)C1CCC2(C)C3=C(CCC12C)C1(C)CCC(=O)C(C)(C)C1CC3` (stereo not given), the Potency entry in assay [1] and in assay [2] was “inactive” in each case.

On to `CC(=O)Nc1sc2c(c1-c1ccc(N(C)C)cc1)CCNC2`, for which the results for the Potency in assay [1], in assay [5] and in assay [4] were 14.2 µM (active), 3.57 µM (active) and 11.3 µM (active), respectively.

Consider `COc1ccc(C2Nc3ccc(Cl)cc3C(=O)N2Cc2ccccc2)cc1COc1ccc(NC(C)=O)cc1` (stereo not given), for which the Potency in assay [1] was 3.57 µM (active); in assay [3], 11.3 µM (active); in assay [4], 22.5 µM (active). The Potency result in assay [2] was “inactive”.

As to `Cc1ccnc(NC(=S)N2CCNCC2)c1`, the Potency entry in assay [1] and in assay [3] was “inactive” each time.

As to `CNc1sc(-c2cccc3ccccc23)nc1C#N`, the Potency entry in assay [1] and in assay [2] was “inactive” each time. The Potency is 11.3 µM (active) in assay [3] and 5.04 µM (active) in assay [4].

Consider `Cc1cccc2c1NC(=O)/C2=C/c1cc(Cl)c(O)c(Cl)c1`, for which the Potency in assay [1] is 4 µM (active). In addition, the Potency result in assay [2] is “inactive”.

Consider `CCC(=O)NC(c1ccco1)c1cc(Cl)c2ccccc2c1O` (stereo not given), for which the Potency result in assay [6] was “inactive”.

For the compound `CCCn1c(-c2ccc(F)cc2)nc2c(N3CCN(CCn4ccnc4)CC3)nc(C)nc21`, the Potency entry in assay [6] is “inactive”.

In the case of `O=C(O)c1ccc(-c2noc(-c3ccccc3Cl)n2)cc1`, the Potency entry in assay [6] is “inactive”.

Regarding `CC(C)(C)NS(=O)(=O)c1cccc(Nc2nn3c(=O)c4ccccc4nc3s2)c1`, the Potency is 22.5 µM (active) in assay [1] and 11.3 µM (active) in assay [4]. Besides, in assay [2], the Potency entry is “inactive”.

Take `O=C1c2ccccc2C(=O)N1c1cccc(=O)[nH]1`: the Potency result in assay [1], in assay [2] and in assay [4] was “inactive” in each case.

As to `O=C1Cc2cc(S(=O)(=O)N3CCN(c4ccc([N+](=O)[O-])cc4)CC3)ccc2N1`, the Potency entry in assay [1] and in assay [2] was “inactive” throughout.

Regarding `Cc1cc(C)nc(NC(=S)N2CCN(c3ccc(F)c(Cl)c3)CC2)c1`, the Potency was 7.08 µM (active) in assay [1] and 6.34 µM (active) in assay [4]. In assay [2], the Potency entry was “inactive”.

Consider `Cc1ccnc(NC(=S)N2CCN(c3ccc(Br)cc3)CC2)c1`, for which the Potency entry in assay [6] was “inactive”.

Turning to `Cc1ccc(-c2ccc(CNc3nc(-c4ccccc4C(C)C)nc4ccsc34)cc2)cn1`, in assay [6], the Potency entry was “inactive”.

Take `COc1ccc(OC)c(N2C(=O)C(Cl)=C(N3CCCCC3)C2=O)c1`: the Potency entry in assay [6] was “inactive”.

As to `CC(C)(C)c1ccc(-c2nnc(NC(=O)Nc3ccc4ccccc4c3)s2)cc1`, the Potency in assay [1] was 10.1 µM (active); in assay [4], 11.3 µM (active). Also, the Potency entry in assay [2] was “inactive”.

Take `COc1ccc(C2Nc3cccc4cccc(c34)N2)cc1`: the Potency entry in assay [6] is “inactive”.

With `COc1ccnc(NC(=S)N2CCN(c3ccc(Cl)cc3Cl)CC2)c1`, the figures for the Potency in assay [1] and in assay [4] were 11.2 µM (active) and 5.65 µM (active), respectively.

For `OC/C=C/c1ccc(O[C@@H]2O[C@H](CO)[C@@H](O)[C@H](O)[C@H]2O)cc1`, in assay [6], the Potency entry is “inactive”.

In the case of `CN(C)C1CCN(Cc2cc(COCc3ccccc3)c3cccnc3c2O)C1` (stereo not given), the Potency entry in assay [6] was “inactive”.

With `CCOCCCNC(=O)Nc1cc(C(=O)NCc2ccc(C(C)C)cc2)ccc1N1CCCC1`, the Potency in assay [1] was 0.726 µM (active); in assay [4], 2.89 µM (active).

On to `CC(C)(C)OC(=O)N1CCN(c2ccc(NCc3ccc4c(c3)OCO4)cc2)CC1`, for which the Potency entry in assay [6] is “inactive”.

As for `CC(O)c1ccc(-c2ccc3ncnc(NCc4nccs4)c3c2)o1` (stereo not given), the Potency entry in assay [1] and in assay [2] was “inactive” in each case. Besides, the Potency in assay [4] was 10.1 µM (active).

`Cc1ccc(-c2cc(C(=O)Nc3ccccn3)c3ccccc3n2)cc1C`: the Potency result in assay [6] is “inactive”.

Regarding `C=C1/C(=C/C=C2\CCC[C@]3(C)[C@@H]([C@H](C)/C=C/C(=O)C4CC4)CC[C@@H]23)C[C@@H](O)C[C@@H]1O`, the Potency entry in assay [6] was “inactive”.

`c1ccc2[nH]c(-c3ccc(NCc4ccc5c(c4)OCCO5)cc3)nc2c1`: the Potency result in assay [6] is “inactive”.

As to `COc1cccc(Nc2ccc(N3CCN(C(C)=O)CC3)cc2)c1OC`, the Potency entry in assay [6] was “inactive”.

Turning to `Cn1cc(CCn2cnc(-c3cnn(C)c3)c2-c2ccc(C#N)cc2)cn1`, in assay [6], the Potency entry is “inactive”.

`COc1ccc(C2c3c(N)nc(CCc4ccccc4)nc3Oc3ccc4ccccc4c32)cc1OC` (stereo not given): the Potency result in assay [1] and in assay [2] was “inactive” each time.

Turning to `Cc1ccc(CN(C)c2ncnc3ccc(-c4ccc5c(c4)OCO5)cc23)o1`, the Potency was 15.8 µM (active) in assay [1] and 8.96 µM (active) in assay [4]. For the same compound, in assay [2], the Potency entry was “inactive”.

Consider `FC(F)(F)c1ccccc1-c1nc(NCc2ccc(-c3cccc4ccccc34)cc2)c2ccccc2n1`, for which the Potency entry in assay [6] was “inactive”.

As to `COc1ccnc(NC(=S)N2CCN(c3cccc(Cl)c3Cl)CC2)c1`, the Potency in assay [1] was 10 µM (active); in assay [4] it was 4 µM (active).

Turning to `O=C(O)c1cccc(-c2noc(-c3ccc(Cl)cc3)n2)c1`, the Potency entry in assay [6] is “inactive”.

Regarding `Cc1cc(NCc2ccc(-c3cccnc3)cc2)nc(-c2ccccc2C(C)C)n1`, the Potency entry in assay [6] was “inactive”.

Take `CC(=O)Nc1sc2c(c1-c1ccc(C#N)cc1)CCNC2`: the Potency result in assay [1], in assay [2] and in assay [4] was “inactive” throughout.

As for `CN1CCN(c2ccc(Nc3c4ccccc4nc4ccccc34)cc2)CC1`, the Potency result in assay [6] is “inactive”.

Regarding `O=C(Nc1nnc(-c2ccncc2)s1)Nc1ccc(Cl)c2ccccc12`, the Potency entry in assay [6] is “inactive”.

In the case of `Cc1ccc(-c2ccc(=O)n(CC(=O)NCc3ccccc3)n2)cc1`, the Potency result in assay [6] was “inactive”.

For `COc1cc(N2CCOCC2)ccc1Nc1ncc(Cl)c(Nc2ccccc2NS(C)(=O)=O)n1`, in assay [6], the Potency result is “inactive”.

For the compound `Cn1c2cc(Br)sc2c2cnn(Cc3c(F)cccc3Cl)c(=O)c21`, in assay [6], the Potency result was “inactive”.

Consider `O=[N+]([O-])c1ccc(S(=O)(=O)Nc2cnc3ccccc3c2)cc1`, for which the Potency result in assay [1], in assay [2] and in assay [4] was “inactive” in each case.

These data come from PubChem BioAssay (NCATS).
